Compounds without any hit were thinned out: in the full panel of roughly 83,000, 20% have a hit.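 Percent growth is the endpoint: 0 to 100 indicates growth inhibition (40 means 60% inhibition), 0 means no net growth, and negative values indicate cell death.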 The source made the active and inactive calls. Rule for the calls: active = growth percent below 10; inactive = the rest.
What was measured:
Test in all cases: NCI-60 one-dose screen, 48 h (100 = growth as untreated, 0 = no growth, -100 = all killed)
Conditions in all cases: 10 µM unless noted
SR leukemia = tested on: SR leukemia
RPMI-8226 leukemia = tested on: RPMI-8226 leukemia
OVCAR-8 ovarian = tested on: OVCAR-8 ovarian
OVCAR-5 ovarian = tested on: OVCAR-5 ovarian
SK-OV-3 ovarian = tested on: SK-OV-3 ovarian
IGROV1 ovarian = tested on: IGROV1 ovarian
OVCAR-3 ovarian = tested on: OVCAR-3 ovarian
HS 578T breast = tested on: HS 578T breast
NCI/ADR-RES ovarian = tested on: NCI/ADR-RES ovarian

Measured: growth

Fc1cccc(-c2[nH]nc3nc(Nc4cccnc4)sc23)c1
active: OVCAR-3 ovarian -18.3%
inactive: SR leukemia 15% | RPMI-8226 leukemia 27.2% | OVCAR-8 ovarian 54% | OVCAR-5 ovarian 86.9% | SK-OV-3 ovarian 41% | IGROV1 ovarian 51.4% | HS 578T breast 69.4% | NCI/ADR-RES ovarian 21.6%

Cn1cc(-c2csc(-c3c[nH]c4ccccc34)n2)c2cccnc21
active: OVCAR-3 ovarian -14.9% | NCI/ADR-RES ovarian 0.975%
inactive: SR leukemia 27.4% | RPMI-8226 leukemia 21.3% | OVCAR-8 ovarian 39.2% | OVCAR-5 ovarian 54% | SK-OV-3 ovarian 28.9% | IGROV1 ovarian 42% | HS 578T breast 60.5%

COc1c(N)c2c(c([N+](=O)[O-])c1OC)C(=O)OC2
inactive: SR leukemia 91.2% | RPMI-8226 leukemia 99.9% | OVCAR-8 ovarian 98.1% | OVCAR-5 ovarian 115% | SK-OV-3 ovarian 105% | IGROV1 ovarian 105% | OVCAR-3 ovarian 105% | HS 578T breast 109% | NCI/ADR-RES ovarian 114%

COc1ccc(/C=C/C(=O)c2ccc([N+](=O)[O-])cc2)cc1
inactive: SR leukemia 85.4% | RPMI-8226 leukemia 78.9% | OVCAR-8 ovarian 105% | OVCAR-5 ovarian 111% | SK-OV-3 ovarian 103% | IGROV1 ovarian 105% | OVCAR-3 ovarian 113% | HS 578T breast 106% | NCI/ADR-RES ovarian 106%

O=C(c1ccccc1)C(CN1CCOCC1)c1ccccc1 (configuration not stated)
active: SR leukemia -0.205% | RPMI-8226 leukemia -8.68% | IGROV1 ovarian 7.53% | OVCAR-3 ovarian -10.7%
inactive: OVCAR-8 ovarian 14.2% | OVCAR-5 ovarian 116% | SK-OV-3 ovarian 91.6% | HS 578T breast 59.8% | NCI/ADR-RES ovarian 18.8%

O=C(O)c1cccc2c1C(=O)N(c1ccc3c(c1)Cc1ccccc1-3)C2=O
inactive: SR leukemia 102% | RPMI-8226 leukemia 110% | OVCAR-8 ovarian 107% | OVCAR-5 ovarian 116% | SK-OV-3 ovarian 114% | IGROV1 ovarian 125% | OVCAR-3 ovarian 122% | HS 578T breast 112% | NCI/ADR-RES ovarian 116%

C=C(C)[C@@H]1CC[C@]2(C)CC[C@]3(C)[C@H](CC[C@@H]4[C@@]5(C)CCCNC(C)(C)[C@@H]5CC[C@]43C)[C@@H]12
inactive: RPMI-8226 leukemia 30.1% | OVCAR-8 ovarian 84.1% | OVCAR-5 ovarian 107% | SK-OV-3 ovarian 113% | IGROV1 ovarian 94% | OVCAR-3 ovarian 76.2% | HS 578T breast 101% | NCI/ADR-RES ovarian 97.3%
active: SR leukemia 1.2%

Oc1cccc2oc(=S)[nH]c12
inactive: SR leukemia 90.4% | RPMI-8226 leukemia 106% | OVCAR-8 ovarian 112% | OVCAR-5 ovarian 97.4% | SK-OV-3 ovarian 108% | IGROV1 ovarian 110% | OVCAR-3 ovarian 125% | HS 578T breast 109% | NCI/ADR-RES ovarian 102%

CC(=O)O[C@@H]1CCN2C(=O)N(C)c3ccccc3[C@@H]2C1
inactive: SR leukemia 93.3% | RPMI-8226 leukemia 104% | OVCAR-8 ovarian 109% | OVCAR-5 ovarian 96.5% | SK-OV-3 ovarian 101% | IGROV1 ovarian 105% | OVCAR-3 ovarian 122% | HS 578T breast 116% | NCI/ADR-RES ovarian 104%

C=C1C(=O)O[C@H]2[C@H]1CC/C(COC(=O)N[C@H](Cc1c[nH]c3ccccc13)C(=O)OC)=C\CC[C@@]1(C)O[C@@H]21
inactive: OVCAR-8 ovarian 50.5% | OVCAR-5 ovarian 98.6% | SK-OV-3 ovarian 96.2% | IGROV1 ovarian 16.5% | HS 578T breast 81.1% | NCI/ADR-RES ovarian 87.2%
active: SR leukemia 3.67% | RPMI-8226 leukemia 2.85% | OVCAR-3 ovarian -21.9%

C/C(=N\Nc1cc(C)c2cc(C)ccc2n1)c1ccccn1
active: SR leukemia 0.29% | RPMI-8226 leukemia -33.4% | OVCAR-8 ovarian -60% | OVCAR-5 ovarian -33.3% | IGROV1 ovarian -35.9% | OVCAR-3 ovarian -40.6% | NCI/ADR-RES ovarian 1.12%
inactive: SK-OV-3 ovarian 25.4% | HS 578T breast 45.9%

C#Cc1cc2c(N)c(C(=O)c3cc(OC)c(OC)c(OC)c3)[nH]c2cc1OC
inactive: RPMI-8226 leukemia 26.7% | OVCAR-8 ovarian 47.8% | OVCAR-5 ovarian 37.5% | SK-OV-3 ovarian 28.8% | IGROV1 ovarian 32.6% | NCI/ADR-RES ovarian 21.9%
active: SR leukemia 7.33% | OVCAR-3 ovarian 0.789% | HS 578T breast 1.91%

O=C(Nc1ccc(/C=C2\SC(=O)N(Cc3ccc(OC(F)(F)F)cc3)C2=O)cc1)c1ccc(Cl)c([N+](=O)[O-])c1
inactive: OVCAR-8 ovarian 87.5% | OVCAR-5 ovarian 85.5% | SK-OV-3 ovarian 93.7% | IGROV1 ovarian 79.9% | OVCAR-3 ovarian 48.2% | HS 578T breast 72.1% | NCI/ADR-RES ovarian 73.6%
active: SR leukemia -0.106% | RPMI-8226 leukemia -11.2%

CC(=O)O[C@H]1CC[C@@]2(C)C(=CC[C@@H]3[C@@H]2CC[C@]2(C)C(=O)N(O)C(=O)C[C@@H]32)C1
inactive: SR leukemia 74.8% | RPMI-8226 leukemia 52.8% | OVCAR-8 ovarian 101% | OVCAR-5 ovarian 98.9% | SK-OV-3 ovarian 93.2% | IGROV1 ovarian 83.3% | OVCAR-3 ovarian 102% | HS 578T breast 106% | NCI/ADR-RES ovarian 100%

O=C(/C=C/c1cccc(O)c1)c1ccccc1O
inactive: SR leukemia 36% | RPMI-8226 leukemia 28% | OVCAR-8 ovarian 92.9% | OVCAR-5 ovarian 99.4% | SK-OV-3 ovarian 107% | IGROV1 ovarian 66.7% | OVCAR-3 ovarian 93.5% | HS 578T breast 86.9% | NCI/ADR-RES ovarian 86.6%

NC1(N)C=CC2=C(C=C1)C1(N)C3=C(C=CC(N)(N)C=C3)N2C2(N)C3=C(C=CC(N)(N)C=C3)N1C1=C2C=CC(N)(N)C=C1
inactive: SR leukemia 79.2% | RPMI-8226 leukemia 18.6% | OVCAR-8 ovarian 90.5% | OVCAR-5 ovarian 105% | SK-OV-3 ovarian 102% | IGROV1 ovarian 94.8% | OVCAR-3 ovarian 97.8% | HS 578T breast 81.6% | NCI/ADR-RES ovarian 82.9%

O=S(=O)(NCCNc1cc(-c2cn(-c3ccccc3)nc2-c2cccc(O)c2)ccn1)c1cccc(F)c1
inactive: SR leukemia 18.9% | RPMI-8226 leukemia 22.9% | OVCAR-8 ovarian 34.2% | OVCAR-5 ovarian 54.8% | SK-OV-3 ovarian 50.3% | IGROV1 ovarian 43.5% | OVCAR-3 ovarian 50.8% | HS 578T breast 37.6% | NCI/ADR-RES ovarian 33.1%

COC(=O)[C@@H]1[C@H]2C[C@H]3c4[nH]c5cc(OC)ccc5c4CCN3C[C@@H]2C[C@H](OC(=O)/C=C/c2ccnc(OC)c2)[C@H]1OC
inactive: SR leukemia 73.1% | RPMI-8226 leukemia 69.6% | OVCAR-8 ovarian 88.4% | OVCAR-5 ovarian 102% | SK-OV-3 ovarian 96% | IGROV1 ovarian 83.2% | OVCAR-3 ovarian 90.3% | HS 578T breast 90.9% | NCI/ADR-RES ovarian 81.6%

Cc1ccc(C)c2c1CCC2C(C)C (configuration not stated)
inactive: SR leukemia 89.3% | RPMI-8226 leukemia 96.7% | OVCAR-8 ovarian 100% | OVCAR-5 ovarian 98.3% | SK-OV-3 ovarian 92.9% | IGROV1 ovarian 103% | OVCAR-3 ovarian 104% | HS 578T breast 100% | NCI/ADR-RES ovarian 105%

COc1cc(OC)c2c(c1)c1nc3cc(C)c(C)cc3nc1n2CCN(C)C
inactive: SR leukemia 49.4% | RPMI-8226 leukemia 65.2% | OVCAR-8 ovarian 79.3% | OVCAR-5 ovarian 105% | SK-OV-3 ovarian 93.7% | IGROV1 ovarian 87.2% | OVCAR-3 ovarian 109% | HS 578T breast 91.9% | NCI/ADR-RES ovarian 82%

Cn1cc(-c2nc(-c3cn(C)c4ncccc34)cs2)c2ccccc21
active: OVCAR-3 ovarian -17.8% | NCI/ADR-RES ovarian 8.77%
inactive: SR leukemia 18.4% | RPMI-8226 leukemia 39.6% | OVCAR-8 ovarian 47.9% | OVCAR-5 ovarian 73% | SK-OV-3 ovarian 43.2% | IGROV1 ovarian 45% | HS 578T breast 81%

Fc1ccc(Nc2ccc3c(OCCCN4CCOCC4)cccc3n2)cc1F
inactive: SR leukemia 28% | RPMI-8226 leukemia 41.3% | OVCAR-8 ovarian 117% | OVCAR-5 ovarian 67.8% | SK-OV-3 ovarian 96.9% | IGROV1 ovarian 82.4% | OVCAR-3 ovarian 85.8% | HS 578T breast 67.5% | NCI/ADR-RES ovarian 76.9%

Cc1cc(Nc2ccc(F)cc2)nc(N2CCN(c3ccnc4cc(Cl)ccc34)CC2)n1
active: SR leukemia 2.7% | OVCAR-5 ovarian 8.2%
inactive: RPMI-8226 leukemia 12.5% | OVCAR-8 ovarian 31.9% | SK-OV-3 ovarian 46.8% | IGROV1 ovarian 31.6% | OVCAR-3 ovarian 24.1% | HS 578T breast 39.3% | NCI/ADR-RES ovarian 13.5%

O=[N+]([O-])c1cccc(/C=N\Nc2ccccc2)c1
inactive: SR leukemia 89.6% | RPMI-8226 leukemia 86.5% | OVCAR-8 ovarian 63.8% | OVCAR-5 ovarian 74.7% | SK-OV-3 ovarian 95.8% | IGROV1 ovarian 60.1% | OVCAR-3 ovarian 73.1% | HS 578T breast 71.7% | NCI/ADR-RES ovarian 48.7%

O=C(O)c1cccc2c1-c1ccc(Cl)cc1C2
inactive: SR leukemia 88.2% | RPMI-8226 leukemia 102% | OVCAR-8 ovarian 107% | OVCAR-5 ovarian 115% | SK-OV-3 ovarian 117% | IGROV1 ovarian 114% | OVCAR-3 ovarian 118% | HS 578T breast 103% | NCI/ADR-RES ovarian 110%

Cc1cc(C)n(Cc2cc(C(C)(C)C)cc(C(C)(C)C)c2)c(=O)c1C#N
inactive: SR leukemia 84% | RPMI-8226 leukemia 93.7% | OVCAR-8 ovarian 93.4% | OVCAR-5 ovarian 83.8% | SK-OV-3 ovarian 87% | IGROV1 ovarian 96.8% | OVCAR-3 ovarian 106% | HS 578T breast 81.6% | NCI/ADR-RES ovarian 96.7%

CCOc1ccc(NC(=O)c2ccccc2-c2ccccc2C(=O)O)cc1
inactive: SR leukemia 89.7% | RPMI-8226 leukemia 101% | OVCAR-8 ovarian 111% | OVCAR-5 ovarian 98.6% | SK-OV-3 ovarian 109% | IGROV1 ovarian 110% | OVCAR-3 ovarian 110% | HS 578T breast 103% | NCI/ADR-RES ovarian 108%

Cn1c2c(c3ccc(Cl)cc31)-n1cccc1C2=O
inactive: SR leukemia 67.1% | RPMI-8226 leukemia 88.3% | OVCAR-8 ovarian 83.5% | OVCAR-5 ovarian 103% | SK-OV-3 ovarian 102% | IGROV1 ovarian 69.9% | OVCAR-3 ovarian 104% | HS 578T breast 104% | NCI/ADR-RES ovarian 99.7%
